Most compounds without a hit are left out; they make up all but 32% or so of the library.
CYP2C9 inhib – blockers of cytochrome P450 2C9 activity – biochemical, luminescence, ADME assay, primary screen | hit rate 20% among 96,000 | AID 777, 2007 | CYP2C9 Supersomes, luciferin-H conversion | P11712 | inhibition, % at 5 µM;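 active = blocking of liver enzyme CYP2C9 beyond about 50% at 5 µM, limit read from the data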
Target sequence (P11712 whole entry, looked up): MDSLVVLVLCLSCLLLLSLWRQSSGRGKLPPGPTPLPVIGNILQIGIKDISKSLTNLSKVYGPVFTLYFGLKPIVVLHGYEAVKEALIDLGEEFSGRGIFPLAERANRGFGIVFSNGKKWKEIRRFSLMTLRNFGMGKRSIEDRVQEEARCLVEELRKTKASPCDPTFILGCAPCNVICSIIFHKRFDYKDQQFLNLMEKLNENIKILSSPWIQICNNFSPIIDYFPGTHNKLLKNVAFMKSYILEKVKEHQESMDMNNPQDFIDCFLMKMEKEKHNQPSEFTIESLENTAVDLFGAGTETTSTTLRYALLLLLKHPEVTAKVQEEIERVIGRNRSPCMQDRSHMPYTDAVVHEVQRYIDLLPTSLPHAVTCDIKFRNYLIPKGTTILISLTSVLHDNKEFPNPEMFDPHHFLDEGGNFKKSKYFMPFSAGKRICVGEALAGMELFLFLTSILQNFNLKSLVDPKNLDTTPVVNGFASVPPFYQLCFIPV
CYP2C19 inh – blockers of cytochrome P450 2C19 activity – biochemical, luminescence, ADME assay, primary screen; inhibition, % at 5 µM; CYP2C19 Supersomes, luciferin-H EGE luminescence, 30 min; AID 778, 2007; hit rate 21% among 96,000;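 active = CYP2C19 inhibition above a set limit at 5 µM in the primary screen, cut at about 50% in these data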;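 note: plate controls were negative control wells for no effect and 2.5 mM tranylcypromine positive control for full effect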
CYP2C19 activ – human CYP2C19 activators, primary screen, biochemical, luminescence | recombinant CYP2C19, luciferin-H EGE luminescence; stronger effect = higher value; 0 = fully inhibited enzyme, 1 = untreated enzyme | activation factor at 5 µM | 96,000 tested, under 10 active;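 active = activation factor of at least 2 at 5 µM in the primary screen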;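 note: 0 = wells with 2.5 mM tranylcypromine and 1 = vehicle-only wells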
PostGolgi ctrl – growth inhibition of yeast control strain, primary screen, counter-screen for post-Golgi transport modulator project. efflux-deficient yeast background strain, growth absorbance A615, 16 h. inhibition, % at 10 µM. hit rate 5% among 98,000
PostGolgi yeast – phenotypic screen on post-Golgi transport, primary screen. post-Golgi transport phenotypic cell assay. AID 739, 2007. hit rate 0.9% among 98,000. inhibition, % at 10 µM;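 note: yeast cells grown in 1536-well plates; yeast grown about 18 h at 30C before absorbance read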
CYP2C9 activ – human CYP2C9 activators, primary screen, biochemical, luminescence. recombinant CYP2C9, luciferin-H conversion; stronger effect = higher value; factor 1 = untreated enzyme, 0 = blocked. activation factor at 5 µM. hit rate 1.4% among 96,000. AID 1024, 2008;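 active = activation factor of 2 or more for CYP2C9 at a 5 µM dose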;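 note: 0 = sulfaphenazole-blocked wells and 1 = vehicle-only wells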
Numbers without * were called inactive; x = no result given; ! = a repeat was not active. Cut-off read from the data, not from the text of the source, unless noted: active = inhibition above about 30%; inactive = the rest.

SMILES	CYP2C9 inhib	CYP2C19 inh	CYP2C19 activ	PostGolgi ctrl	PostGolgi yeast	CYP2C9 activ
Cc1ccc(S(=O)(=O)N2CCOCC2)cc1C(=O)OCC(=O)N1CCc2ccccc2C1	78.3*	74.7*	0.3	11.2	-0.6	0.2
Cc1cc(=O)oc(C)c1C(=O)N1CCN(c2ccc(F)cc2)CC1	1.1	17.1	0.8	-3.9	-4.9	1
CCN(CC)S(=O)(=O)c1cc(C(=O)n2cccn2)c(Cl)cc1Cl	-133.2	66.1*	0.3	6.5	-1.6	2.3*
O=C(CSc1oc(-c2ccc(F)cc2)nc1S(=O)(=O)c1ccc(F)cc1)NCC1CCCO1 (stereo not given)	x	x	x	0.2	1.1	x
CSCSC1=C(C#N)C(c2ccccc2Cl)C(C(C)=O)=C(C)N1 (stereo not given)	81.8*	84.8*	0.2	18.4	3.9	0.2
COc1ccc(C(=O)C(CN2CCOCC2)c2ccccc2)cc1 (stereo not given)	-1.2	55.8*	0.4	25.7	2.9	1
COc1ccc(-c2cc(-c3cccs3)c(C#N)c(SCC(=O)NCc3ccccc3OC)n2)cc1	39.5	17.2	0.8	-2.2	-31.9	0.6
Cc1ccccc1-c1cc(C(=O)Nc2sc(C(=O)OC(C)C)c(C)c2C#N)c2ccccc2n1	84.6*	44.4	0.6	6.3	1.8	0.2
COC(=O)C1=C(C)N(c2cccc(C(C)=O)c2)C(=O)C1	-12.8	8.7	0.9	-5.3	5.5	1.1
Cc1ccc(NC(=O)c2cc(N3C(=O)C4CC=CCC4C3=O)ccc2N2CCOCC2)cc1Cl (stereo not given)	6.6	2.2	1	7.6	0.7	0.9
CC(NS(=O)(=O)c1ccc(F)cc1)C(=O)NCc1ccncc1 (stereo not given)	64.6*	93.9*	0.1	4.3	-4.7	0.4
O=C(N/N=C/c1c[nH]c2ccccc12)c1ccn(Cc2ccc(Cl)cc2)n1	1.8	64.8*	0.4	2.1	-1.3	1
Cc1cccc(CN2CCNC2=O)c1	x	x	x	-3.6	-0.3	x
Clc1cccc(Cl)c1CSc1cc2c(nn1)-c1ccccc1CC2	-22.7	8.9	0.9	4.5	-2.4	1.2
CC1=C(C(=O)Nc2ccc(Br)cc2)C(c2ccco2)NC(=O)N1 (stereo not given)	2.2	8.8	0.9	-1.6	16.2	1
O=C(O)c1c(Cl)c(Cl)c(Cl)c(Cl)c1C(=O)N1CCOCC1	19.4	7.6	0.9	8.2	12.5	0.8
O=C1c2ccccc2C(=O)N1CCc1csc(-c2cccc(Cl)c2)n1	1.8	99.0*	0	7.5	-12.4	1
O=C(OCc1nnc(-c2ccccc2)o1)c1ccc2ccccc2n1	21.2	33.2	0.7	-1.8	-6.6	0.8
O=C(Nc1ccc2c3c(cccc13)CC2)c1ccco1	-98.6	22.8	0.8	2.8	7.7	2*
CC(C)n1nnnc1SCC(=O)N1CCOCC1	0.4	4.8	1	2.1	-3.6	1
CCOC(=O)c1[nH]c2cc3c(cc2c1CCCN1C(=O)c2ccccc2C1=O)OCCO3	26.7	15.0	0.8	5.8	-5.5	0.7
O=C(Cc1coc(-c2ccc(F)cc2)n1)Nc1ccccc1	60.8*	85.8*	0.1	10.5	4.2	0.4
Cc1ccc(S(=O)(=O)N2CCN(C(=O)CCC(=O)OCC(=O)Nc3cccc(C#N)c3)CC2)cc1	75.0*	77.7*	0.2	32.3*	1.8	0.3
N#CC1=C(N)NC(SCC(=O)Nc2ccccc2)=C(C#N)C12CCCC2	94.6*	98.8*	0	25.1	-1.1	0.1
CCCCc1[nH]nc2c1C1(C(=O)N(CC)c3ccccc31)C(C#N)=C(N)O2 (stereo not given)	-10.2	-2.7	1	14.5	6.1	1.1
CC1=C(C(=O)OCCOC(C)C)C(c2cc3c(cc2Br)OCO3)CC(=O)N1 (stereo not given)	65.3*	79.7*	0.2	32.0*	15.9	0.3
O=C(Nc1ccccc1)c1ccc(NCc2ccco2)c(S(=O)(=O)N2CCOCC2)c1	90.4*	86.6*	0.1	9.7	-2.2	0.1
CCOC(=O)N1CCC(NC(=O)CCc2c(C)nc3nc(C)nn3c2C)CC1	-14.1	-1.4	1	5.1	11.9	1.1

Source: PubChem BioAssay (several laboratories)
